{"source": "PubChem BioAssay AID1578", "about": "(Sanford-Burnham Center for Chemical Genomics, 2009)", "note": "Out of some 290,000 compounds screened, about 3,000 (1%) were called active. What follows is part of a selection rich in actives, with near analogues and random picks from the rest. Values without a mark were called inactive. No stated cut-off is given here; in the data, active means inhibition mostly above about 36% (no sharp cut-off); inactive means mostly below about 34%."}
{"experiment": "NOD1 signaling inhibitors, primary screen, cell-based, luminescence, uHTS (AID 1578);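 further: HEK-293T reporter cells stimulated with the NOD1 agonist gamma-tri-DAP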", "conditions": "NOD1-driven NF-kB luciferase reporter cells, at 4 µM, stronger effect = higher value"}
{"molecule": "O=C(CCSc1ccccc1)NCCSCc1ccccc1", "inhibition": "-33.8%"}
{"molecule": "O=C1/C(=C\\c2ccccc2)CCc2c1[nH]c1ccccc21", "inhibition": "-31.1%"}
{"molecule": "O=Nc1ccc(O)c2ncccc12", "inhibition": "19.6%"}
{"molecule": "CCCCCCCSc1nnc(N)s1", "inhibition": "5.6%"}
{"molecule": "COc1ccc(C(=O)NCCCc2nc3ccccc3n2Cc2cc(C)ccc2C)cc1OC", "inhibition": "-28.5%"}
{"molecule": "O=c1c2ccccc2cnn1CCOc1ccccc1", "inhibition": "67.1% (active)"}
{"molecule": "O=C1NC(=S)S/C1=C\\c1ccc2ccccc2c1", "inhibition": "5.2%"}
{"molecule": "COc1ccc(CSc2nc(CSC)cc(N3CCOCC3)n2)cc1", "inhibition": "7.8%"}
{"molecule": "O=C(COc1ccccc1CNCc1ccccc1)Nc1ccccc1", "inhibition": "-69.5%"}
{"molecule": "CSCCC(NC(=O)OCc1ccccc1)C(=O)NCc1cccnc1", "note": "(configuration not stated)", "inhibition": "-10.2%"}
{"molecule": "Cc1cccc(N(Cc2ccccc2)C(=O)CCl)c1", "inhibition": "-31.5%"}
{"molecule": "O=C(NC1CC1)c1ccc(-c2nc3ccccc3s2)s1", "inhibition": "70.1% (active)"}
{"molecule": "CCOC(=O)Cn1c(C)c(Br)c(COC)c(C#N)c1=O", "inhibition": "-13.2%"}
{"molecule": "CN1C(CC(=O)Nc2ccc(Br)cc2)c2ccccc2CC1(C)C", "note": "(configuration not stated)", "inhibition": "92.6% (active)"}
{"molecule": "CCCOC(=O)Cn1cnc2scc(-c3ccc(OC)cc3)c2c1=O", "inhibition": "41.3%"}
{"molecule": "Cn1cc(C(=O)NS(=O)(=O)Nc2ccc(Br)cn2)c2ccccc21", "inhibition": "-29%"}
{"molecule": "COC(=O)c1cc(C)ccc1OCc1ccc([N+](=O)[O-])cc1", "inhibition": "-8.7%"}
{"molecule": "O=C(O)c1cccc(COc2ccc(CO)cc2Cl)c1", "inhibition": "99.2% (active)"}
{"molecule": "CCOC(=O)N1CCC(NCCNC(=O)c2ccccc2Cl)CC1", "inhibition": "9.8%"}
{"molecule": "CCOC(=O)N1CCC(NC(=O)CN2C(=O)CSc3nc(C)cc(C)c32)CC1", "inhibition": "-2.4%"}
{"molecule": "CCOC(=O)C1=C(CC)Nc2ccccc2N=C1NC(=O)CCNC(C)=O", "inhibition": "-28.2%"}
{"molecule": "Brc1cc(Br)c2nc3c(cc2c1)CCC3", "inhibition": "-13.3%"}
{"molecule": "Cc1cc(C)c2nc(NNC(=O)c3cc(-c4cccs4)nc4ccccc34)sc2c1", "inhibition": "-29.4%"}
{"molecule": "Clc1ccc(CNCC2CCCO2)cc1", "note": "(configuration not stated)", "inhibition": "5.9%"}
{"molecule": "Cc1nc(N2CCN(c3ccccn3)CC2)c2c(C)c(C(=O)Nc3ccc(F)cc3Cl)sc2n1", "inhibition": "6.8%"}
{"molecule": "CCOC(=O)c1sc(NC(=O)c2cccc(S(=O)(=O)N3CCc4ccccc43)c2)c(C#N)c1C", "inhibition": "79.7% (active)"}
{"molecule": "CC(C)Cn1c(SCC(=O)N2CCCc3ccccc32)nc2ccccc2c1=O", "inhibition": "-2.1%"}
{"molecule": "CCOC(=O)c1c(-c2ccc(C)o2)csc1NC(=O)CN1CCOCC1", "inhibition": "14.9%"}
{"molecule": "CN1C(=O)C2(C(C#N)=C(N)N(c3cc(Cl)cc(Cl)c3)C3=C2C(=O)CC(C)(C)C3)c2ccccc21", "note": "(configuration not stated)", "inhibition": "-0.6%"}
{"molecule": "C/C(=N\\NC(=O)c1cc(C)nc2ccccc12)c1ccco1", "inhibition": "-18.1%"}
{"molecule": "COc1ccc(Oc2nc3c(c(=O)n(C)c(=O)n3C)n2C)cc1", "inhibition": "18.3%"}
{"molecule": "Fc1ccc(-n2nnnc2-c2ccccc2Cl)cc1", "inhibition": "-26.4%"}
{"molecule": "N#CCSc1nc2c(sc(=S)n2Cc2ccco2)c(=O)n1-c1ccc(F)cc1", "inhibition": "66.5% (active)"}
{"molecule": "Cc1ccccc1S(=O)(=O)Cc1ccc(C(=O)NCc2ccco2)o1", "inhibition": "-5.4%"}
{"molecule": "CCOc1ccc(NC(=O)CS(=O)CC(=O)N(CC(=O)NC(C)(C)C)C2CCCC2)cc1", "note": "(configuration not stated)", "inhibition": "-23.1%"}
{"molecule": "CC1CCN(C(=O)c2ccccc2NC(=O)c2cccc(S(=O)(=O)N(C)C)c2)CC1", "inhibition": "-46.2%"}
{"molecule": "COc1ccc(NS(=O)(=O)c2cc(NC(=O)CC(=O)c3ccc([N+](=O)[O-])cc3)ccc2C)cc1", "inhibition": "54.7% (active)"}
{"molecule": "CC(C)(C)n1cc(S(=O)(=O)c2ccccc2)[nH]c1=O", "inhibition": "-26.3%"}
{"molecule": "CCCNC(=O)C/C(C)=N/NC(=O)COc1ccc(C)cc1Br", "inhibition": "83.4% (active)"}
{"molecule": "CCOC(=O)c1ccc2ncc(C(=O)OCC)c(Nc3ccc(N4CCOCC4)cc3)c2c1", "inhibition": "107% (active)"}
{"molecule": "COc1ccc(N2CCN(Cc3cc4c(cc3Br)OCCO4)CC2)cc1", "inhibition": "-11.3%"}
{"molecule": "Cc1ccc(S(=O)(=O)CNC(=O)c2ccccc2)cc1", "inhibition": "-6.8%"}
{"molecule": "CS(=O)(=O)N1CCN(c2ccccc2NC(=O)c2ccc(-c3ccc(Br)cc3)o2)CC1", "inhibition": "-21.7%"}
{"molecule": "c1ccc(-c2ccc(-c3nc(-c4ccncc4)no3)cc2)cc1", "inhibition": "28.9%"}
{"molecule": "N#Cc1c(N2CCCC(O)C2)nc(N)c2c(N)nc3c(c12)CC(=O)N3C12CC3CC(CC(C3)C1)C2", "note": "(configuration not stated)", "inhibition": "72% (active)"}
{"molecule": "Nc1nonc1-n1nnc(C(=O)N/N=C/c2ccccc2)c1CN1CCc2ccccc21", "inhibition": "-21.6%"}
{"molecule": "Cc1cc(C)c(NC(=O)C(C)N2CCCCCC2)c(C)c1", "note": "(configuration not stated)", "inhibition": "39.1%"}
{"molecule": "O=C(Nc1nc(-c2ccccn2)cs1)c1ccc(Br)s1", "inhibition": "32.1%"}
{"molecule": "Cc1cc(=O)[nH]c(SC(C)C(=O)Nc2cccc3ccccc23)n1", "note": "(configuration not stated)", "inhibition": "-23.2%"}
{"molecule": "CC(C)c1ccc2c(c1)c(SC(C)(C)C)c(CC(C)(C)C(=O)O)n2Cc1ccc(Cl)cc1", "inhibition": "37.3% (active)"}
{"molecule": "Cc1ccc(C(=O)CSc2nnc3c4ccccc4nc(Cc4ccccc4)n23)cc1", "inhibition": "-10.1%"}
{"molecule": "CC(C)(C)n1ncc(Oc2ccccc2[N+](=O)[O-])c(Cl)c1=O", "inhibition": "12.6%"}
{"molecule": "Cn1nnnc1N=N/C(=N/Nc1ccccc1)c1ccccc1", "inhibition": "-8.4%"}
{"molecule": "COc1ccc(C2NC(=O)CCC2[N+](=O)[O-])cc1", "note": "(configuration not stated)", "inhibition": "-17.7%"}
{"molecule": "COc1ccc(NC(=O)C2=CC(c3ccco3)=NS(=O)(=O)N2C)cc1OC", "inhibition": "-21.6%"}
{"molecule": "COc1ccc(CNC(=O)c2ccc3ccccc3n2)cc1", "inhibition": "-33.9%"}
{"molecule": "N#C/C(=C(/O)COC(=O)Cc1c[nH]c2ccccc12)c1nc2ccccc2[nH]1", "inhibition": "-14.1%"}
{"molecule": "O=C(Nc1ccc2oc(-c3cccnc3)nc2c1)c1ccc(Br)o1", "inhibition": "-16.5%"}
{"molecule": "CCN(CC)S(=O)(=O)c1ccc(Cl)c(NC(=O)COC(=O)c2ccc(O)cc2)c1", "inhibition": "21.8%"}
{"molecule": "CC1Sc2ccc(Cl)cc2-c2nc(N)ncc21", "note": "(configuration not stated)", "inhibition": "50.5% (active)"}
{"molecule": "Cc1ccc(NC(=O)CCC(=O)OCC(=O)c2ccc(Oc3ccc([N+](=O)[O-])cc3)cc2)cc1C", "inhibition": "-7%"}
{"molecule": "O=C(NC(=S)Nc1ccc2[nH]c(=O)[nH]c2c1)c1cc(Br)ccc1Cl", "inhibition": "47.4% (active)"}
{"molecule": "CN(C)/C=C/C(=O)c1cnc(-c2ccccc2Cl)s1", "inhibition": "-20.8%"}
{"molecule": "Cn1c2ccccc2c(=O)c2ccc(C#CC3(N)CCCCC3)cc21", "inhibition": "30.6%"}
{"molecule": "CC1CCc2cc(F)ccc2N1C(=O)CCC(=O)O", "note": "(configuration not stated)", "inhibition": "-29.7%"}
{"molecule": "Cc1[nH]n2c(=O)cc(C(C)(C)C)nc2c1-c1ccccc1", "inhibition": "85.3% (active)"}
{"molecule": "CC(C)(C)SCCNS(=O)(=O)c1ccc2ccccc2c1", "inhibition": "7.5%"}
{"molecule": "COc1cc(NC(=O)CSc2nccc(=O)[nH]2)c(C)cc1[N+](=O)[O-]", "inhibition": "-24.5%"}
{"molecule": "COc1ccc(OCc2cccc(C(=O)NN)c2)cc1", "inhibition": "38.9%"}
{"molecule": "Cc1ccc2cc(C=O)c(Cl)nc2c1", "inhibition": "-3.3%"}
{"molecule": "CC(C)C(=O)Nc1ccc(C(=O)NCc2cccnc2)cc1", "inhibition": "-35.1%"}
{"molecule": "CCOc1cc2c3c(c1)C(C)CC(C)(C)N3C(=O)C2=O", "note": "(configuration not stated)", "inhibition": "-0.3%"}
{"molecule": "CCOC(=O)C1CCN(C(=O)Cn2cccc2C(=O)c2ccccc2)CC1", "inhibition": "-13.4%"}
{"molecule": "CS(=O)(=O)N(Cc1ccc(Cl)cc1)c1ccc(C(=O)NCCC2=CCCCC2)cc1", "inhibition": "9.1%"}
{"molecule": "COC(=O)c1cn(NC(=O)c2cnccn2)c(=O)c2ccccc12", "inhibition": "3%"}
{"molecule": "CC1(C)Cc2ccccc2C2=NNC(=O)C2=N1", "inhibition": "41.8% (active)"}
{"molecule": "O=C(CCC(=O)N1CCSc2ccccc21)NCc1cccc(Br)c1", "inhibition": "-27.1%"}
{"molecule": "CCCOc1ccc(C(=O)C(CN2CCCC2)c2ccccc2)cc1", "note": "(configuration not stated)", "inhibition": "31.5%"}
{"molecule": "CCn1c(CNC(=O)Cc2ccc(OC)cc2)nnc1SCC(=O)Nc1nccs1", "inhibition": "-10.4%"}
{"molecule": "Cc1cc(=O)[nH]c(SCC(=O)Nc2ccc(Br)cc2)c1C#N", "inhibition": "67.2% (active)"}
{"molecule": "COc1ccc(O)c(/C=N/NS(=O)(=O)c2ccc(C)cc2)c1", "inhibition": "1.6%"}
{"molecule": "Cc1ccccc1NC(=O)CC1SCCNC1=O", "note": "(configuration not stated)", "inhibition": "11.3%"}
{"molecule": "COc1ccccc1-c1cc(C(=O)N/N=C/c2sccc2C)c2ccccc2n1", "inhibition": "-11.4%"}
{"molecule": "CCc1ccc2c(CN3CCN(S(=O)(=O)c4ccc5c(c4)OCCO5)CC3)cc(=O)oc2c1", "inhibition": "-2.7%"}
{"molecule": "Cc1csc(NC(=O)CSc2nc(C(C)C)nc3ccccc23)n1", "inhibition": "12.9%"}
{"molecule": "COC(=O)c1cc(CNC(=O)c2ccc(N3CCCC3)c([N+](=O)[O-])c2)ccc1OC", "inhibition": "-43.2%"}
{"molecule": "CC(=O)c1cccc(NC(=O)Nc2ccc(C(=O)N3CCOCC3)cc2)c1", "inhibition": "5.9%"}
{"molecule": "CCOc1ccc(S(=O)(=O)Nc2cc(F)ccc2F)c2cccnc12", "inhibition": "-15.4%"}
{"molecule": "Cc1ccccc1N1CCN(C2CCCN(C(=O)c3noc4c3CCCC4)C2)CC1", "note": "(configuration not stated)", "inhibition": "6.2%"}
{"molecule": "Cc1ccc(C)c(NS(=O)(=O)c2csc(C(N)=O)c2)c1", "inhibition": "-9.7%"}
{"molecule": "Cc1nn(CC(=O)c2ccc(Cl)s2)c(C)c1[N+](=O)[O-]", "inhibition": "-20.3%"}
{"molecule": "COc1ccc(Oc2ccc(/C=N/NC(=O)c3cccnc3)cc2[N+](=O)[O-])cc1", "inhibition": "-17.7%"}
{"molecule": "CC1CN(CCOc2ccc([N+](=O)[O-])cc2)CC(C)O1", "note": "(configuration not stated)", "inhibition": "-4.4%"}
{"molecule": "O=C(NCc1ccco1)C(c1ccccc1F)N(CC1CCCO1)C(=O)Cn1nnc2ccccc21", "note": "(configuration not stated)", "inhibition": "-7%"}
{"molecule": "C/C(CCc1ccc2c(c1)OCO2)=N\\N=C1\\NC(=O)CC(C(=O)Nc2ccc(Cl)cc2)S1", "note": "(configuration not stated)", "inhibition": "3.3%"}
{"molecule": "N#CCS(=O)(=O)c1ccccc1", "inhibition": "-5.7%"}
{"molecule": "CCCCN1CC(=O)N2Cc3[nH]c4ccccc4c3C[C@H]2C1=O", "inhibition": "-2.4%"}
